# Results as given in the supplement of paper PMC11219838.
# Test system: Caenorhabditis elegans L1 (N2)
# Test: survival and reproduction score of C. elegans L1 (0: 0-10 living worms, 1: 11-20, 2: 21-50, 3: >50, 4: overgrown) (score 0-4); higher = more worms, less nematicidal, active = 1 or less; extreme values may be limits of the assay
# Details: 60 µM; 6 days; temperature: 20 °C
# Description: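 DODA library (846 commercial 1,3,4- and 1,2,4-oxadiazole compounds plus commercial nematicide controls) screened at a single dose of 60 µM (0.6% DMSO) in 96-well plates, two biological replicates. Read-outs: C. elegans N2 L1 survival/reproduction score at day 6, 20 °C (0: 0-10 worms, 1: 11-20, 2: 21-50, 3: >50, 4: overgrown/starved). C. elegans daf-2 dauer, D. dipsaci and M. hapla J2 mobility at day 5, 20 °C, and P. penetrans mobility at day 5, 20 °C, each relative to DMSO controls. M. hapla egg hatching at day 12, 25 °C, relative to the mean of 8 DMSO wells on the same plate.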
row,SMILES,survival and reproduction score
1,CCOc1ccc(NC(=O)CSc2nnc(-c3ccccc3Cl)o2)cc1,4 (inactive)
2,CCOc1nc(-c2ccccc2)ccc1-c1noc(-c2cccc(C)c2)n1,4 (inactive)
3,COc1ccc(-c2nnc(SCC(=O)Nc3ccc(Br)c(C)c3)o2)cc1,4 (inactive)
4,Cn1cc(C(=O)CSc2nnc(-c3ccccc3)o2)c2ccccc21,0 (active)
5,c1ccc(CSc2nnc(-c3cccnc3)o2)cc1,4 (inactive)
6,COc1nc2ccc(C)cc2cc1-c1noc(-c2cccnc2)n1,4 (inactive)
7,Clc1ccc(OCc2ccccc2)c(-c2nc(-c3cccnc3)no2)c1,4 (inactive)
8,CN(C)c1ccc(-c2nnc(SCc3ccccc3)o2)cc1,4 (inactive)
9,COc1ccc(-c2nnc(SCC(=O)Nc3ccc(C)cc3Br)o2)cc1,4 (inactive)
10,Cc1cc(OCc2nc(-c3ccncc3)no2)ccc1Cl,4 (inactive)
11,O=C(CSc1nnc(-c2ccco2)o1)Nc1cccc(Cl)c1Cl,4 (inactive)
12,O=C(Nc1ccc(-c2noc(COc3ccccc3Cl)n2)cc1)c1ccccn1,4 (inactive)
13,COc1ccccc1NC(=O)c1ccccc1-c1nc(-c2ccccc2F)no1,4 (inactive)
14,Cc1cccc(-c2noc(-c3cc(Cl)ccc3Cl)n2)c1,2 (inactive)
15,O=C(CSc1nnc(-c2ccccc2)o1)NC1CCCCC1,4 (inactive)
16,Cc1cccc(OCc2nc(-c3ccccc3)no2)c1,1.5 (inactive)
17,O=C(CSc1nnc(-c2ccc(Br)cc2)o1)NC1CCCCC1,4 (inactive)
18,CC(Sc1nnc(-c2cccnc2)o1)C(=O)c1ccccc1 (stereo not given),4 (inactive)
19,CCOc1nc(-c2ccccc2)ccc1-c1noc(-c2ccccc2F)n1,4 (inactive)
20,O=C(CSc1nnc(-c2ccccc2Cl)o1)Nc1ccc(Br)cn1,4 (inactive)

row,SMILES,survival and reproduction score
1,Clc1ccc(-c2nc(-c3ccncc3)no2)cc1,0.5 (active)
2,CCc1ccc(OCc2nc(-c3ccc(Cl)cc3)no2)cc1,4 (inactive)
3,COc1ccc(Cl)cc1-c1noc(-c2ccccc2C)n1,4 (inactive)
4,Cc1ccc(SCc2nc(-c3cccc(C)c3)no2)cc1,4 (inactive)
5,Cc1ccccc1-c1noc(-c2ccccc2OCC(N)=O)n1,4 (inactive)
6,CCc1ccc(NC(=O)CSc2nnc(-c3ccco3)o2)cc1,4 (inactive)
7,COc1ccc(NC(=O)CSc2nnc(-c3ccccc3)o2)cc1,4 (inactive)
8,Brc1ccccc1-c1nc(-c2ccccc2)no1,0 (active)
9,Clc1ccc(OCc2nc(-c3ccccn3)no2)c(Br)c1,4 (inactive)
10,FC(F)(F)c1cccc(-c2noc(-c3cccs3)n2)c1,0 (active)
11,Cc1ccccc1OCc1nc(-c2ccc(NC(=O)c3ccc(Br)o3)cc2)no1,4 (inactive)
12,Cc1ccc(OCc2nc(-c3ccccn3)no2)cc1C,4 (inactive)
13,COc1nc(-c2ccccc2)ccc1-c1noc(-c2ccco2)n1,1 (active)
14,Clc1ccccc1CSc1nnc(-c2ccncc2)o1,4 (inactive)
15,O=C(c1ccccc1-c1nc(-c2ccccc2Cl)no1)N1CCCCC1,4 (inactive)
16,Cc1ccc(CSc2nnc(-c3ccncc3)o2)cc1,4 (inactive)
17,Clc1ccc(-c2nc(-c3ccccc3Br)no2)cc1,3.5 (inactive)
18,O=C(CSc1nnc(-c2ccccc2)o1)Nc1cccc(Cl)c1,4 (inactive)
19,O=C(Nc1ccccc1-c1nc(-c2cccnc2)no1)c1cc2ccccc2o1,4 (inactive)
20,COc1ccc(C(=O)CSc2nnc(-c3cccc(Br)c3)o2)cc1,4 (inactive)
